Each structure is given as a SMILES string. Active and inactive are the calls of the source.

Composite z-score and z-score data for five compounds are collected here from PubChem BioAssay.

The subject of assay [1] is PRMT1 (protein arginine N-methyltransferase 1). The experiment in a line: small molecules binding arginine methyltransferase PRMT1 – biochemical, small-molecule microarray, 635 nm fluorescence, primary screen (AID 1088).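 Also: binding of Prmt1 protein to compounds spotted on small-molecule microarray slides.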 The settings on record: higher = more signal.
Assay [2] in a line: growth effects on S. cerevisiae YJM789 – YJM789 clinical isolate, OD600, 24 h, basal, primary screen (AID 1089).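 Also: growth of clinical yeast isolate S. cerevisiae YJM 789 seeded 1000 cells per well; test concentration not given here.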 The settings on record: higher = more signal, called active from +8 up or from −8 down.
Assay [3] is described as follows: S. pombe growth modifiers, basal conditions – strain 972, OD600, 24 h, no modulator, primary screen (AID 1090).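 Also: basal condition with compound alone and no growth modifier present; test concentration not given here.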 The note with it: S. pombe 972 growth, higher = more signal, called active from +8 up or from −8 down.
Assay [4] in a line: budding yeast growth modifiers under rapamycin – strain BY4716, OD600, 96 h, primary screen (AID 1091). Also: test concentration not given here. The settings on record: S. cerevisiae BY4716 + rapamycin, higher = more signal, called active from +8 up or from −8 down.
In assay [5] the target is Torsin-1A-interacting protein 2 (Homo sapiens) (UniProt Q8NFQ8). The experiment in a line: small molecules binding lysate-expressed LULL1 – cell lysate, human LULL1 lysate, 635/667 nm fluorescence, primary screen (AID 1092).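 Also: probe is lysate of COS7 cells overexpressing human LULL1; score merges per-feature 667 nm fluorescence with signal-to-noise.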 The note with it: small-molecule microarray, hLULL1 lysate binding, 635 nm fluorescence; higher = more signal.
Assay [6] in a line: optical density change of DRC41 E. coli – strain DRC41, OD650, 24 h, E. coli filamentation project, primary screen (AID 1093).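 Also: MC1000 strain lacking acrAB efflux and sulA so SOS filamentation is blocked; test concentration not given here.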 The settings on record: E. coli DRC41 growth, higher = more signal, called active from +8 up or from −8 down.
Assay [7] can be described thus: probe aLefty2 binding to arrayed compounds – biochemical, biotinylated probe, 635/667 nm fluorescence, primary screen (AID 1094).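 Also: score merges spot fluorescence near 667 nm with spot signal-to-noise ratio.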 The settings on record: small-molecule microarray, higher = more signal.
Assay [8] relates to Noggin (protein binding on small-molecule microarray). As to the kind of experiment: small molecules binding Noggin protein – biochemical, 635/667 nm fluorescence, primary screen (AID 1095).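 Also: score merges 667 nm feature fluorescence with signal to noise over triplicate slides.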 The note with it: 635 nm fluorescence, higher = more signal.
The target of assay [9] is Neurogenic locus notch homolog protein 3 (Homo sapiens) (UniProt Q9UM47). The experiment in a line: small molecules binding NOTCH3 protein – biochemical, 635/667 nm fluorescence, primary screen (AID 1096). The note with it: small-molecule microarray, 635 nm fluorescence, higher = more signal.
The nature of assay [10]: probe aEGFR binding to arrayed compounds – biochemical, biotinylated probe, 635/667 nm fluorescence, primary screen (AID 1097).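 Also: probe is a biotinylated anti-EGFR antibody binding compounds printed on slides; score combines fluorescence near 667 nm and signal to noise of each spot.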 The settings on record: small-molecule microarray, higher = more signal.
In assay [11] the test system is Plasmodium falciparum Sir2 (PF13_0152, Sir2A). The experiment in a line: Plasmodium falciparum Sir2A binding compounds – biochemical, small-molecule microarray, 635 nm fluorescence, primary screen (AID 1098).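 Also: score merges spot fluorescence intensity with its signal-to-noise ratio.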 The note with it: fluorescence 635 nm, higher = more signal.
Assay [12] can be described thus: probe aDKK1 binding to arrayed compounds – biochemical, biotinylated probe, 635/667 nm fluorescence, primary screen (AID 1099).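 Also: score merges 667nm spot fluorescence with signal to noise across triplicate slides; reference of the scale not given here.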 The settings on record: small-molecule microarray, higher = more signal.
Assay [13] in a line: probe aCHRDL2 binding to arrayed compounds – biochemical, biotinylated probe, 635/667 nm fluorescence, primary screen (AID 1100). The note with it: small-molecule microarray, higher = more signal.
Assay [14] in a line: change in splice reporter luminescence, either direction, cell-based, HEK293, spliceosome inhibition project, primary screen (AID 1101).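 Also: HEK293 cells carrying a splicing-competent luciferase reporter gene; test concentration not given here.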 The note with it: HEK293 splicing luciferase reporter, 24 h, higher = more signal, called active from +8 up or from −8 down. In general terms: Reporter assays use an easily measured gene product as a stand-in for the process of interest.
In assay [15] the target is Fibroblast growth factor 10 (Homo sapiens) (UniProt O15520). The experiment in a line: compounds binding fibroblast growth factor 10 – biochemical, small-molecule microarray, 635 nm fluorescence, primary screen (AID 1102). The note with it: FGF10 binding, fluorescence 635 nm, higher = more signal.
For assay [16], the system named is glycogen synthase kinase-3 (GSK3A per assay name; protocol says GSK3B). The experiment in a line: compounds binding glycogen synthase kinase-3 – biochemical, small-molecule microarray, 635 nm fluorescence, GSK3A, primary screen (AID 1103). Also: the record names both GSK3A and GSK3B. The settings on record: fluorescence 635 nm, higher = more signal.
Assay [17] concerns the target Epidermal growth factor receptor (Homo sapiens) (UniProt P00533). The experiment in a line: compounds binding epidermal growth factor receptor – biochemical, small-molecule microarray, 635 nm fluorescence, primary screen (AID 1104).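 Also: score merges 667 nm emission intensity with spot signal to noise over triplicate slides.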 The settings on record: EGFR binding, higher = more signal.
Assay [18] concerns the target Follistatin-related protein 3 (Homo sapiens) (UniProt O95633). As to the kind of experiment: compounds binding follistatin-related protein 3 – biochemical, small-molecule microarray, 635 nm fluorescence, primary screen (AID 1105).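 Also: score merges emission near 667 nm and signal to noise per printed spot across three slides.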 The note with it: FSTL3 binding, higher = more signal.
Assay [19] concerns the target Dickkopf-related protein 1 (Homo sapiens) (UniProt O94907). The experiment in a line: small molecules binding DKK1 protein – biochemical, small-molecule microarray, 635 nm fluorescence scan, primary screen (AID 1106).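 Also: score merges emission near 667 nm with signal to noise over three replicate slides.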 The note with it: higher = more signal.
In assay [20] the test system is Inhibin beta A chain (activin A). As to the kind of experiment: small molecules binding activin A – biochemical, small-molecule microarray, 635 nm fluorescence scan, primary screen (AID 1107).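 Also: mouse activin A protein probed at 4.33 µg/mL on printed slides; score merges bound-protein fluorescence near 667 nm with spot signal-to-noise.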 The note with it: INHBA, higher = more signal.

Neurogenic locus notch homolog protein 3 (Homo sapiens), sequence (Q9UM47 whole entry, looked up): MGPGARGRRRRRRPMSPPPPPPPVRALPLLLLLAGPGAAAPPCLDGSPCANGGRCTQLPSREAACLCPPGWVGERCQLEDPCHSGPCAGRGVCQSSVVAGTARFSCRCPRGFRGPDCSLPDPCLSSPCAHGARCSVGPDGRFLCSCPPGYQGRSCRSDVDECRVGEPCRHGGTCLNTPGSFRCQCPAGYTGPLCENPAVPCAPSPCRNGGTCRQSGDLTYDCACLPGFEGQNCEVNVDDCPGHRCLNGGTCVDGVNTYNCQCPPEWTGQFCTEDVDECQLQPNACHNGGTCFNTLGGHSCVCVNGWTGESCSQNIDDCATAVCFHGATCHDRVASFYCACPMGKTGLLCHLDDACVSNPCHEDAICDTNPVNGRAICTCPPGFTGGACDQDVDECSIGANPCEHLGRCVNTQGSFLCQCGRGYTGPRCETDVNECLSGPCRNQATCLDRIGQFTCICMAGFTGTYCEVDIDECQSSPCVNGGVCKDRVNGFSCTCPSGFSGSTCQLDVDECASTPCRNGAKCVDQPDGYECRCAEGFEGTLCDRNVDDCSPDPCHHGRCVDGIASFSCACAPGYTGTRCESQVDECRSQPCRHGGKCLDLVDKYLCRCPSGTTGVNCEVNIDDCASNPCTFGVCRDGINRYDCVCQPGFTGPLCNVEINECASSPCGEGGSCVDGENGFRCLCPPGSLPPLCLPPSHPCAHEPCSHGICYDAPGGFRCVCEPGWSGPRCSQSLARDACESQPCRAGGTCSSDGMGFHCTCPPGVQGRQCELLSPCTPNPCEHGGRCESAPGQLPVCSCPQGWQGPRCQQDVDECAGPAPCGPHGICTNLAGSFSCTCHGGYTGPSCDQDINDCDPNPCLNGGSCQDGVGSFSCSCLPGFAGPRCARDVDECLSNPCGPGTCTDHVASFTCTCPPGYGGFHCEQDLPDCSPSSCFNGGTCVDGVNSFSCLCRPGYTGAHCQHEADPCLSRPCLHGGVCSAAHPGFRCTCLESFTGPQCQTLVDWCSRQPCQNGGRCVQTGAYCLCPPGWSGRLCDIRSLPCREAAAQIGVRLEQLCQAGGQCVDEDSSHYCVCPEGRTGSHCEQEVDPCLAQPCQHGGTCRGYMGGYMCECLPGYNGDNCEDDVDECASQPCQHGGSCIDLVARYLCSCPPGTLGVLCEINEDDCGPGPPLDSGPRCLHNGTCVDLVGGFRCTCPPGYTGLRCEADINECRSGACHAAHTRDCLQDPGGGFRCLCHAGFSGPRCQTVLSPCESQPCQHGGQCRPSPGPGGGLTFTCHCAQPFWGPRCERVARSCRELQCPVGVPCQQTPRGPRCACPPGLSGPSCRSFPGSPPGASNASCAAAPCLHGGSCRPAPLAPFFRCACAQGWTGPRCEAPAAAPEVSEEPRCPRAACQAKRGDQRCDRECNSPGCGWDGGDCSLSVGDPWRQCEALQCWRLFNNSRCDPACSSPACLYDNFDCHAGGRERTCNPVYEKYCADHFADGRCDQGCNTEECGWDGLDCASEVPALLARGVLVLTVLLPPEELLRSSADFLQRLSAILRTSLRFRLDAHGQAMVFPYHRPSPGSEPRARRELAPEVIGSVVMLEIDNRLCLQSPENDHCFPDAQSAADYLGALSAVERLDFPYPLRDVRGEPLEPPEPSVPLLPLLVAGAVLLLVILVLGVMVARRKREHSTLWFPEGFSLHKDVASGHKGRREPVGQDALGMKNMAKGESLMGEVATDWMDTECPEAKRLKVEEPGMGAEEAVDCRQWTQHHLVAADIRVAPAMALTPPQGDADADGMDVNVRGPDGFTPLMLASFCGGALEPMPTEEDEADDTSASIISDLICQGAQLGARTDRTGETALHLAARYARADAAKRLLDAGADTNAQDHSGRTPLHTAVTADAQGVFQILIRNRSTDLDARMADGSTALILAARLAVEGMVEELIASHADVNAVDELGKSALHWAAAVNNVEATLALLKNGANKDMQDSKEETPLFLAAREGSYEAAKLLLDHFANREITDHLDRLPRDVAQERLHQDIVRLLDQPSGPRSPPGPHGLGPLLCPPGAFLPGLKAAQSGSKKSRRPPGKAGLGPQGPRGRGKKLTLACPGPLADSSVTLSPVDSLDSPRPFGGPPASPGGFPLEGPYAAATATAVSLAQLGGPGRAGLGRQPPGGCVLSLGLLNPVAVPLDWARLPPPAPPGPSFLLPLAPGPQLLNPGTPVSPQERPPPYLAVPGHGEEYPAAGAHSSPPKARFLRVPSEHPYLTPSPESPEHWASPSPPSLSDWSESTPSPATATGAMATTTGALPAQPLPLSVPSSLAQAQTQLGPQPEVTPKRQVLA
Fibroblast growth factor 10 (Homo sapiens), sequence (O15520 whole entry, looked up): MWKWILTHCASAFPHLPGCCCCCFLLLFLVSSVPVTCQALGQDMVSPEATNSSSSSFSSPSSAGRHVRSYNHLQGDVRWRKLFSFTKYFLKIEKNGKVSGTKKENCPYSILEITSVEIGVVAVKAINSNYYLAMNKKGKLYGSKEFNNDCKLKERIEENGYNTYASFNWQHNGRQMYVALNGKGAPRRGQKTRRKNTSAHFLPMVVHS
Follistatin-related protein 3 (Homo sapiens), sequence (O95633 whole entry, looked up): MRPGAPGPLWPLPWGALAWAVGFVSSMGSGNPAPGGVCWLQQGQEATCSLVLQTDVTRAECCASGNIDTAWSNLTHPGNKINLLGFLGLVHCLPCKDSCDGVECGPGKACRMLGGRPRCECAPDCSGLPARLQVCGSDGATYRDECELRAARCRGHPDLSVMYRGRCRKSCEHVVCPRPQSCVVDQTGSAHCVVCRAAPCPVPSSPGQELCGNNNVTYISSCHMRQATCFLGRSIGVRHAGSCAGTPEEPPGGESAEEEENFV
Dickkopf-related protein 1 (Homo sapiens), sequence (O94907 whole entry, looked up): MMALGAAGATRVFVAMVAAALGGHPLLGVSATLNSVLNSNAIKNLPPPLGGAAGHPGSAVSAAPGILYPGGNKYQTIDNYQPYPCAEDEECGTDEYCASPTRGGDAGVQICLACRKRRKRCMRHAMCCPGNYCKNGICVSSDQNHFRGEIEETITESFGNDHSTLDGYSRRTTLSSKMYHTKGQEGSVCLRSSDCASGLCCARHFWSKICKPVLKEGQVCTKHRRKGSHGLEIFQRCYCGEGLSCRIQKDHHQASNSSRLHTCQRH
Torsin-1A-interacting protein 2 (Homo sapiens), sequence (Q8NFQ8 whole entry, looked up): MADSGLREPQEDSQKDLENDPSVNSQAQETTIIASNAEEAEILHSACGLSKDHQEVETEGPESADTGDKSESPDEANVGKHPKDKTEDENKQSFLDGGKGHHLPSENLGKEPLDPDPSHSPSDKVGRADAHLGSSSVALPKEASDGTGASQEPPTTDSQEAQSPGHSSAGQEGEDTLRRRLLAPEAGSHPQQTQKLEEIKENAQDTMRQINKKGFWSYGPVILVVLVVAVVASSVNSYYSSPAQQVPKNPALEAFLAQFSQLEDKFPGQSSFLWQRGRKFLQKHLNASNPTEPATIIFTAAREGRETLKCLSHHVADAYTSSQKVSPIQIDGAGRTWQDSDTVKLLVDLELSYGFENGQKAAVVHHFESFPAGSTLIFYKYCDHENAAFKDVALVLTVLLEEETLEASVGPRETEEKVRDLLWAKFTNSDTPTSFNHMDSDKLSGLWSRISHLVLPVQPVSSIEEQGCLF
Epidermal growth factor receptor (Homo sapiens), sequence (P00533 whole entry, looked up): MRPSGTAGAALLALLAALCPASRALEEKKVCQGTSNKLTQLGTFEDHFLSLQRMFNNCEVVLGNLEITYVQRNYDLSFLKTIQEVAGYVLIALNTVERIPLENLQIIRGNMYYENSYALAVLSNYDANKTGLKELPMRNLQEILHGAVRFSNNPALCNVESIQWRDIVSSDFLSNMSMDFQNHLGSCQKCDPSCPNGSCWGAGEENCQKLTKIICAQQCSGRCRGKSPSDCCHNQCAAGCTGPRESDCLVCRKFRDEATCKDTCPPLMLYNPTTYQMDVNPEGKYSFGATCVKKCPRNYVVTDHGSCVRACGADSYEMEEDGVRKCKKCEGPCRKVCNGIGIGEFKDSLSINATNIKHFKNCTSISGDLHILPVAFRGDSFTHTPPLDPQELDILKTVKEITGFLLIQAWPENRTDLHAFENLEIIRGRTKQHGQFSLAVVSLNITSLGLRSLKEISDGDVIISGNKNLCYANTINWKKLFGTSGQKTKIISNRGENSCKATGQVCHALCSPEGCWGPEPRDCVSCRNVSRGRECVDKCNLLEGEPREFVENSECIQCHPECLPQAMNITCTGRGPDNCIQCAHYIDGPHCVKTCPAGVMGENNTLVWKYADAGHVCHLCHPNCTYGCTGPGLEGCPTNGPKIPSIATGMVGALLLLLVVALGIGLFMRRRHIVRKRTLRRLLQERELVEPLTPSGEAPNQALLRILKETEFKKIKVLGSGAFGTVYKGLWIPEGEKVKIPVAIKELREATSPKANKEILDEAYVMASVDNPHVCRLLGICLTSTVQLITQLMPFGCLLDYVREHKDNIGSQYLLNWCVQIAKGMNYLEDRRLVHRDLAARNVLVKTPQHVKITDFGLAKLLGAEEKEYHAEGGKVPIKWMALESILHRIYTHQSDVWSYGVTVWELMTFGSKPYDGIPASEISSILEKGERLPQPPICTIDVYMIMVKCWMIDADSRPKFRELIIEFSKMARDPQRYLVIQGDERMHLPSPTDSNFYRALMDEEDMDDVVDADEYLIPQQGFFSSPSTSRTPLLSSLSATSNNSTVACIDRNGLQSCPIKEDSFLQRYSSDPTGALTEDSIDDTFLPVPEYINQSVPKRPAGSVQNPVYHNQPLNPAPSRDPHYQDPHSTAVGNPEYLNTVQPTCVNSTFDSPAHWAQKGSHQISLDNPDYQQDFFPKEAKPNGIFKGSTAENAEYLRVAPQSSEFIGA

As for `CCC(=O)[C@]12O[C@@]3([C@@H]4C(=O)OCC[C@@H]41)N(CC)C(C)=C(C(=O)OC)[C@@H](c1ccccc1)N3C2=O`, the composite z-score was -0.486 in [1]; 0.155 in assay [5]; -0.0928 in [7]; 0.152 in assay [8]; -0.37 in [9]; -0.0818 in [10]. In addition, the composite z-score in assay [11] was -0.155; in [12], -0.41; in assay [13], -0.87; in assay [15], 0.162; in assay [16], 0.0495; in assay [17] it was 0.0064. For the same compound, the composite z-score in assay [18] is 0.599; in assay [19], 0.817; in assay [20], 1.7. The z-score in assay [2] was -1.62 (inactive); in assay [3], -1.89 (inactive); in [4] it was -0.153 (inactive); in assay [6], 0.421 (inactive); in [14] it was -1.9 (inactive).
Consider `CCOC(=O)C[C@H]1[C@H](OC(=O)c2cc3ccccc3oc2=O)[C@@H](NC(=O)c2ccc3ccccc3c2)c2cc(OCCCO)ccc2N1C(=O)c1ccc2ccccc2n1`, for which the composite z-score in assay [1] was 0.154; in assay [5], 0.868; in assay [7], -0.225; in assay [8], 0.956; in assay [9], 1.03; in assay [10], 0.0768. Moreover, the composite z-score is 0.209 in [11]; 0.0447 in assay [12]; -0.19 in [13]; 0.876 in assay [15]; 0.4 in assay [16]; 0.573 in assay [17]. The composite z-score in assay [18] came out at 1.09; in [19], 0.858; in [20], 0.392. Moreover, the z-score in [2] is -0.653 (inactive); in assay [3], -0.777 (inactive); in [4] it was -0.31 (inactive); in assay [6] it was 2.45 (inactive); in assay [14], -0.017 (inactive).
Take `CCc1cccc(NC(=O)O[C@H]2[C@H](OC(=O)Nc3ccccc3)[C@@H](OC(=O)Nc3ccccc3)[C@@H](OC)O[C@@H]2CO)c1`: the composite z-score in [1] was 1.54; in assay [5] it was 3.25; in [7] it was -0.142; in [8], 1.81; in [9], 1.06; in [10] it was -0.0549. For the same compound, the composite z-score in assay [11] amounted to 1.35; in [12], 0.169; in [13], 0.37; in assay [15] it was 1.54; in assay [16], 1.07; in assay [17] it was 0.0832. Moreover, the composite z-score in [18] stood at 1.41; in assay [19], 0.319; in assay [20] it was 0.451. The z-score in assay [2] is 1.77 (inactive); in assay [3], 2.57 (inactive); in [4], 1.97 (inactive); in [6], -0.0576 (inactive); in assay [14], -0.0187 (inactive).
On to `C[N+](C)(C)CCCCNC(=O)[C@H]1C[C@H]2C(=O)NCC(=O)N2[C@H]1c1cccc(OCCO)c1`, for which the composite z-score in assay [1] is 1.54; in [5] it was 0.57; in assay [7], -0.0463; in [8], 1.91; in assay [9] it was 1.05; in [10], 0.0717. The composite z-score in assay [11] was 1.59; in assay [12], 0.0166; in assay [13] it was -0.335; in assay [15], 1.45; in [16], 1.29; in assay [17], 1.09. Moreover, the composite z-score in [18] turned out to be 1.49; in assay [19], 1.84; in assay [20], 0.747. Moreover, the z-score in assay [2] is -0.138 (inactive); in assay [3], 0.0073 (inactive); in assay [4], -1.66 (inactive); in [6], -0.271 (inactive); in [14], 0.589 (inactive).
As for `Cc1ccc(N2C(=O)c3ccccc3[C@@H](C(=O)NCc3ccccc3)[C@@H]2c2ccc(CO)cc2)nc1`, the composite z-score in assay [1] was -0.363; in assay [5], 1.39; in assay [7] it was 0.306; in assay [8], 0.0163; in assay [9] it was -0.763; in [10], -0.166. Also, the composite z-score in [11] is -0.566; in assay [12], 0.601; in [13], 1.01; in [15] it was 0.329; in [16], -1.13; in assay [17] it was -0.446. Also, the composite z-score in [18] was -0.526; in assay [19], 0.251; in assay [20], 1.71. Also, the z-score is 0.938 (inactive) in assay [2]; -0.242 (inactive) in [3]; 0.76 (inactive) in [4]; 1.29 (inactive) in assay [6]; -1.47 (inactive) in assay [14].
